# Sampled rows, rich in hits. Any-hit rate of the full collection: about 9%.
# IMPase cell inh: qHTS Assay for Identifying the Cell-Membrane Permeable IMPase Inhibitors. inhibition (IP1 accumulation), % at 46.1 µM. CHO-M1 cells, IP1 accumulation, HTRF TR-FRET ratio. Inositol monophosphatase 1 (Rattus norvegicus), P97697. 120,000 tested, under 10 active; active = well fitted curve in the direction sought with a large enough effect in the signal ratio, not every such curve was filed as active; inconclusive = small, poorly fitted or top-dose-only effect, or a change in a side signal; inactive = no such curve, though single readings can be large or run the other way; the % refers to the signal ratio;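 also: cells stimulated with carbachol in lithium chloride buffer; plate controls were DMSO basal wells for no effect and reference inhibitor wells for full effect; higher means more IMPase inhibition seen as more IP1 and lower FRET ratio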
#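 CHO-M1 cells (CHO stably expressing M1 receptor), compound up to 46 uM final, stimulated with carbachol (50 uM as added) in buffer with 50mM LiCl, pH 7.4, 30 min at 37C. Cytosolic IP1 read by TR-FRET; AC50 from Hill fits.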
# HPGD inh: qHTS Assay for Inhibitors of HPGD (15-Hydroxyprostaglandin Dehydrogenase). purified HPGD, NADH fluorescence kinetic, PGE2 substrate. 15-hydroxyprostaglandin dehydrogenase [NAD(+)] (Homo sapiens), P15428. Potency, µM, for the others: at the highest dose activity change, negative = inhibition, most hits filed as inhibitors. AID 894, 2007. 150,000 tested, 4.3% active; also: potency is read from the fitted curve at half-maximal effect
#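 NADH formation kinetics: reaction with 30 uM PGE2 and 1 mM NAD+ (final), 20 nM enzyme, Tris-HCl pH 8 with Tween 20, after 15 min compound preincubation at room temperature. Fluorescence change, last versus first of five reads.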
# ALDH1A1 block: qHTS Assay for Inhibitors of Aldehyde Dehydrogenase 1 (ALDH1A1) | Potency, µM (top dose mostly 75.3 µM), inactives show at the highest dose activity, negative = inhibition, actives largely listed as inhibitors | 220,000 tested, 7.3% active | AID 1030, 2008 | Purified ALDH1A1, NADH fluorescence, propionaldehyde substrate;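 also: potency is read from the fitted curve at half-maximal effect; plate controls were no enzyme wells and a reference inhibitor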
# Target sequence (P00352 whole entry, looked up): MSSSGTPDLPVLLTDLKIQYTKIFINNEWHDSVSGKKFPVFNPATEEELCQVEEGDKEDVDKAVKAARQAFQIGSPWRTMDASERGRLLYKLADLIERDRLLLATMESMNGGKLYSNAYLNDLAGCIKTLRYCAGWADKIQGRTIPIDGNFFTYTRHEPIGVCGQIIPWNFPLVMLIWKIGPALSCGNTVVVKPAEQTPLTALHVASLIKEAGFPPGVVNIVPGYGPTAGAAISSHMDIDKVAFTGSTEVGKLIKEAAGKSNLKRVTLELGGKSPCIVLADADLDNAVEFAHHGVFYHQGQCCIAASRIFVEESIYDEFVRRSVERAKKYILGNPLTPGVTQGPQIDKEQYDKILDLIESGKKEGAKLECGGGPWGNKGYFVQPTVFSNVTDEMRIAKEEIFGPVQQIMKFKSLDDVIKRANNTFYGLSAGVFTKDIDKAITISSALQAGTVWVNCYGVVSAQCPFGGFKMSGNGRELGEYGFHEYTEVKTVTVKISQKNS
# Starred values were filed as active, the others as inactive; ? = inconclusive; / = not tested or not shown; [ ] = another dose, or the depositor's remark. Unless noted, calls follow the shape of the dose curve; as a rule, active = well fitted inhibition curve with a large enough effect (not every such curve was filed as active); inconclusive = small, poorly fitted or top-dose-only effect, or another doubt; inactive = no such curve, though single readings can be large or run the other way. Unless noted, % is scaled to controls: 0 for no effect and ±100 for the full control effect.
SMILES,IMPase cell inh,HPGD inh,ALDH1A1 block
CC(C)C(=O)Nc1nc2ccc(S(C)(=O)=O)cc2s1,/,/,-4%
O=C(CCN1CCCCC1)c1csc2ccccc12,/,-13%,0.14µM*
Cc1nc(NCCc2ccc(F)cc2)c(C#N)c(C)c1[N+](=O)[O-],-7,-9%,?
COC(=O)c1coc(-c2ccc(C)cc2)c1C(=O)OC,-15,-23%,22µM*
O=C(C1=C[C@@H](c2ccc(C(F)(F)F)cc2)C[C@@H](OCc2ccc(CO)cc2)O1)N1CCN(Cc2ccc3c(c2)OCO3)CC1,/,/,13µM*
Cc1cccc(NC(=O)CN2C(=O)N/C(=C/c3ccc(-c4cccc(C(=O)O)c4C)o3)C2=O)c1,/,/,-1%
C=CCN1C(=O)C(C)(C)Nc2ccccc21,7,-6%,-4%
N#CC1CC(c2ccccc2)=NN1c1ccccc1[N+](=O)[O-] (stereo unspecified),/,/,-9%
CCN(CC)c1ccc(C(=O)NNC(=O)CCl)cc1,/,/,10µM*
O=C(CCl)Nc1cc(S(=O)(=O)N2CCCCCC2)ccc1Cl,/,2%,?
O=C(O)CS(=O)(=O)CC(=O)NCc1cccc(C(F)(F)F)c1,/,/,-1%
COc1ccc(C2CC(=O)C3=C(C2)Nc2ccccc2NC3c2coc3ccccc3c2=O)cc1OC (stereo unspecified),/,-10%,10µM*
CCOc1ccc(CCNC(=O)CSc2nn(-c3ccc(C)c(Cl)c3)c(=S)s2)cc1OCC,?,-25%,28µM*
Cc1ccc(S(=O)(=O)Nc2ccc(O)c3ncccc23)cc1,/,/,1.3µM*
CCN(CC)C1=CC2=CC(=C(C#N)C#N)CCC2CC1 (stereo unspecified),/,-18%,2.2µM*
CC(=O)NC(NC(=S)N1CCCCCC1)C(Cl)(Cl)Cl (stereo unspecified),/,/,6%
CC1=C(/C=C/C(C)=C/C=C/C(C)=C/C(=O)O)C(C)(C)CCC1,1,-6%,?
Cc1cc(C)nc(/N=C2\NC(=O)CC(C(=O)O)N2c2ccc(Oc3ccccc3)cc2)n1 (stereo unspecified),0,13µM*,-5%
CCCCN(Cc1ccccc1)C(=O)CCN1C(=O)C2C3C=CC(C3)C2C1=O (stereo unspecified),/,/,2.2µM*
N/C(=N\OC(=O)CCn1cccc(C(F)(F)F)c1=O)c1ccc(Cl)cc1,/,/,-7%
CCOC(=O)CN(Cc1sccc1C)C(=O)Nc1ccc(OC)cc1OC,/,-2%,6%
CCCC[C@@H](NC(=O)[C@@H](Cc1cn(C(=O)OC)c2ccccc12)NC(=O)[C@H](CC(C)(C)C)NC(=O)N1[C@H](C)CCC[C@@H]1C)C(=O)O,/,0%,6%
Cc1ccc(C2C3=C(CCCC3=O)Nc3c2c(C)nn3-c2ccccn2)o1 (stereo unspecified),/,/,1%
O=C(CN1C(=O)S/C(=C/C=C/c2ccccc2)C1=O)Nc1ccc(C(=O)O)cc1,/,/,-7%
CC(C)CN1C(=O)c2ccc(C(=O)Nc3ccccn3)cc2C1=O,-2,-9%,1.1µM*
SMILES,IMPase cell inh,HPGD inh,ALDH1A1 block
COCC(=O)N1CCC2(CCCN(Cc3cc(C(F)(F)F)cc(C(F)(F)F)c3)C2)CC1,/,-7%,3%
Cc1ccc(S(=O)(=O)NNc2ccccc2)cc1,9,5µM*,5.6µM*
CN1CCO[C@H](c2ccccc2)c2ccccc2C1,5[20.6 µM],0%,10%[20.9 µM]
COc1cccc(Oc2cncnc2-c2ccc(OC)cc2O)c1,3,-10%,-12%
Cc1cccc(NC(=O)CCN2C(=O)C3C4CCC(C4)C3C2=O)c1C (stereo unspecified),-4,-8%,-56%
O=C(c1cccnc1)N(Cc1ccccc1)c1ccccc1,11,-7%,1%
C=CCNC(=S)Nc1ccc(Cl)cc1F,/,/,5%
COc1ccc(OC)c(C2C3=C(N=C4SCC(=O)N42)c2ccccc2CC3)c1 (stereo unspecified),4,22µM*,?
CC(=O)/C=C/c1ccccc1O,/,/,4%
CC[C@@H](C)[C@@H](CO[C@@H](Cc1ccccc1)C(=O)N[C@@H](CCS(C)(=O)=O)C(=O)OC(C)C)NC[C@@H](N)CS,/,/,16µM*
Cn1c(=O)c(/C(N)=N/OC(=O)c2ccccc2)cn(-c2ccccc2)c1=O,/,/,10%
CCCN(CC1CC1)S(=O)(=O)c1ccc(S(N)(=O)=O)cc1,-10,4%,8%
CCNC(=O)CCSc1nnc(-c2ccco2)o1,/,-2%,8%
O=C(O)CCCCCCCCCC(=O)c1cccs1,-4,16µM*,10%
COc1cc(C2C(C#N)=C(N)Oc3c2c(-c2ccccc2)nn3-c2ccccc2)cc(OC)c1OC (stereo unspecified),/,-21%,-6%
OCC1(Cc2ccccc2)CCCN(Cc2c[nH]c3ccccc23)C1 (stereo unspecified),/,/,2%
COC(=O)c1ccc(N2C(=O)c3ccc(OC)c(OC)c3C2=O)cc1,-18,1%,1%
Cc1cccc(N2CCN(Cc3ccoc3)CC2)c1C,-4,14µM*,25µM*
O=C(CN1C(=O)S/C(=C\C=C\c2ccccc2)C1=O)Nc1ccc(C(=O)O)cc1,/,/,13µM*
Cc1nn(S(=O)(=O)c2ccc(Cl)cc2)c(C)c1Sc1ccc([N+](=O)[O-])cc1,/,-17%,?
Cc1cc(C)nc(SCNC(=O)c2ccc(F)cc2)n1,8,14µM*,4%
O=C(CSc1ccc(-c2cccnc2)nn1)N1CCCC1,/,/,2%
Cc1ccsc1C1C2=C(CC(C)(C)CC2=O)Nc2ncnn21 (stereo unspecified),-1,?,11µM*
O=C(NC1CC1)C1=C[C@@H](c2ccc3c(c2)OCO3)C[C@@H](OCc2ccc(CO)cc2)O1,/,/,4%
COc1ccc(CNC(=O)[C@H](C)[C@@H]2C[C@@]2(C)[C@@H](NC(=O)OCc2ccccc2)c2ccccc2)cc1OC,/,?,-4%
SMILES,IMPase cell inh,HPGD inh,ALDH1A1 block
O=[N+]([O-])c1ccc(S(=O)(=O)Cc2ccccc2)c([N+](=O)[O-])c1,/,-15%,1.3µM*
N#C/C(=C(\O)C(=O)O)c1ccc(-c2cccc3ccccc23)cc1,/,-3%,2%[13.5 µM]
O=C(Nc1ccc(Nc2ccccc2)cc1)C1CC1,0,-15%,-7%
O=C(c1ccco1)N1CCC[C@@]2(CCN(Cc3ccccc3)C2)C1,/,-6%,-12%
Fc1ccc(/C=C2\CCCC3=C2NC(=S)NC3c2ccc(F)cc2)cc1 (stereo unspecified),/,25µM*,?
Cc1ccc(-c2csc3nc(SCC(N)=O)n(Cc4ccccc4)c(=O)c23)cc1,-2,-10%,10%
CS(=O)(=O)c1ccc(C(=O)NCc2ccccc2F)cc1,/,/,3%
O/C(=C\Sc1nnc(Cc2ccccc2)o1)c1ccc(F)cc1,3,-14%,-1%
O=C(Nc1ccccc1N1CCOCC1)C1CCN(S(=O)(=O)c2cccc(C(F)(F)F)c2)CC1,/,-9%,8%
COc1ccccc1CN1CCNC(=O)C1CC(=O)NCc1c(C)n[nH]c1C (stereo unspecified),/,/,-11%
O=C(O)CCCNc1cc(N2CCC3(CC2)OCCO3)c2noc3c2c1C(=O)c1ccccc1-3,?,-30%,?
O=C1c2ccccc2C(=O)N1Cc1cnc(N2CCN(c3ccccc3)CC2)s1,/,/,-3%

# Source: PubChem BioAssay
